Drawing on PubChem BioAssay (EPA / NIEHS), this text covers AC50 and outcome for 24 compounds.

Each structure is given as a SMILES string. Results filed as inconclusive are left out. The source made the active and inactive calls. How the source made its calls: active means hit-call score of the fitted dose curve at least 0.9, where 1 is the maximum; inconclusive means response in the unintended direction; inactive means score below 0.9.

Chain of sheep Cyclooxygenase-1 (Cox1), PTGS1 (gene 443551) (P05979 whole entry, looked up): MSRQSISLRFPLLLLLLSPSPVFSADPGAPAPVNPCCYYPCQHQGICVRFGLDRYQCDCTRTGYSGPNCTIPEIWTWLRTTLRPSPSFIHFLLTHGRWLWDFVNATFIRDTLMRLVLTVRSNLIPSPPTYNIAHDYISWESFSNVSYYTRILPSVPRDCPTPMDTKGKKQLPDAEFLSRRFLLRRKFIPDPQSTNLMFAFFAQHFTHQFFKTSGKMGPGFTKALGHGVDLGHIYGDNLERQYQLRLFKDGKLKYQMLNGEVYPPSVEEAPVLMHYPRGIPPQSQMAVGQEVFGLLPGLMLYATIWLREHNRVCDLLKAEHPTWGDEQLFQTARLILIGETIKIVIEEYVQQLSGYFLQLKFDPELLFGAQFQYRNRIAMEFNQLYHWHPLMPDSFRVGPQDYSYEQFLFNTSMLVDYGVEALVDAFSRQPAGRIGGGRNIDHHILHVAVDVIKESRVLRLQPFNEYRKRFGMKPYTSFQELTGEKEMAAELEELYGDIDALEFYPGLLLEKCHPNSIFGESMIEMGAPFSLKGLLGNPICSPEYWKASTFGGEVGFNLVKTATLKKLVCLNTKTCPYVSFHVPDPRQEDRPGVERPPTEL
Chain of human Vascular Endothelial Growth Factor Receptor 1 (VEGFR1), FLT1 (gene 2321) (P17948 whole entry, looked up): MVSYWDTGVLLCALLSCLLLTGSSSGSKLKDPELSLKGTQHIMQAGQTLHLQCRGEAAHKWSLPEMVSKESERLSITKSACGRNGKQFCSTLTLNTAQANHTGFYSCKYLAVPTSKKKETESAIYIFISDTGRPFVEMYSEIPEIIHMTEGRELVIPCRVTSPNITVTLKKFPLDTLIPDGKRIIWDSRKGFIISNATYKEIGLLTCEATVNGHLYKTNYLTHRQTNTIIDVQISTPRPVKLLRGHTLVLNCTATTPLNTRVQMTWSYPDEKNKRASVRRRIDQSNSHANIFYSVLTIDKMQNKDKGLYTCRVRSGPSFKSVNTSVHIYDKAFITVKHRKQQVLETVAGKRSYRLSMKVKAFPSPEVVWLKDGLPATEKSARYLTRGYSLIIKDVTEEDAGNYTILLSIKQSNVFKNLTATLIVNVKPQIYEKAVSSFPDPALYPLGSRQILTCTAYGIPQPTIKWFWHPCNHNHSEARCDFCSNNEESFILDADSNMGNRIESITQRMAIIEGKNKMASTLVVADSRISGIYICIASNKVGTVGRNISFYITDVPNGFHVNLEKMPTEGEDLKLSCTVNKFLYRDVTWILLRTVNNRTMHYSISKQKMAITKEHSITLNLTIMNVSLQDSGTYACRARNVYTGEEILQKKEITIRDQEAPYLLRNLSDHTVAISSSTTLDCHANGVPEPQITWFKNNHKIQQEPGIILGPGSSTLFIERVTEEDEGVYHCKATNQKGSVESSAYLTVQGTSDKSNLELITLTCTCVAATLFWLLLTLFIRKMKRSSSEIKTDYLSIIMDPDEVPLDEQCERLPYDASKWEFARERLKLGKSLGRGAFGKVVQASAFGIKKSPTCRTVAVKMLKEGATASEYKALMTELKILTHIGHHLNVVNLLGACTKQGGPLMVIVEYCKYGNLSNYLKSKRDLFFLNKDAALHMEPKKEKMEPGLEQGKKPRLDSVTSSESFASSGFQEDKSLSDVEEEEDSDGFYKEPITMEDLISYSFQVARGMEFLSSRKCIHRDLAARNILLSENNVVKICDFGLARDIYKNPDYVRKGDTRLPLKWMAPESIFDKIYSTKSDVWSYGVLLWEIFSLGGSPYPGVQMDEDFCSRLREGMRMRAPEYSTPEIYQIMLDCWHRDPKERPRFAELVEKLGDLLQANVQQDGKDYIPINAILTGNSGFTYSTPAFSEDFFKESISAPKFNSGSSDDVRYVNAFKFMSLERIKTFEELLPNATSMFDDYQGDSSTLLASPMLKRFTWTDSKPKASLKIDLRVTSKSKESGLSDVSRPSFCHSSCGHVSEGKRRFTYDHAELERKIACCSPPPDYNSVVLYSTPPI
Chain of human Phosphodiesterase 10 (PDE10), PDE10A (gene 10846) (Q9Y233 whole entry, looked up): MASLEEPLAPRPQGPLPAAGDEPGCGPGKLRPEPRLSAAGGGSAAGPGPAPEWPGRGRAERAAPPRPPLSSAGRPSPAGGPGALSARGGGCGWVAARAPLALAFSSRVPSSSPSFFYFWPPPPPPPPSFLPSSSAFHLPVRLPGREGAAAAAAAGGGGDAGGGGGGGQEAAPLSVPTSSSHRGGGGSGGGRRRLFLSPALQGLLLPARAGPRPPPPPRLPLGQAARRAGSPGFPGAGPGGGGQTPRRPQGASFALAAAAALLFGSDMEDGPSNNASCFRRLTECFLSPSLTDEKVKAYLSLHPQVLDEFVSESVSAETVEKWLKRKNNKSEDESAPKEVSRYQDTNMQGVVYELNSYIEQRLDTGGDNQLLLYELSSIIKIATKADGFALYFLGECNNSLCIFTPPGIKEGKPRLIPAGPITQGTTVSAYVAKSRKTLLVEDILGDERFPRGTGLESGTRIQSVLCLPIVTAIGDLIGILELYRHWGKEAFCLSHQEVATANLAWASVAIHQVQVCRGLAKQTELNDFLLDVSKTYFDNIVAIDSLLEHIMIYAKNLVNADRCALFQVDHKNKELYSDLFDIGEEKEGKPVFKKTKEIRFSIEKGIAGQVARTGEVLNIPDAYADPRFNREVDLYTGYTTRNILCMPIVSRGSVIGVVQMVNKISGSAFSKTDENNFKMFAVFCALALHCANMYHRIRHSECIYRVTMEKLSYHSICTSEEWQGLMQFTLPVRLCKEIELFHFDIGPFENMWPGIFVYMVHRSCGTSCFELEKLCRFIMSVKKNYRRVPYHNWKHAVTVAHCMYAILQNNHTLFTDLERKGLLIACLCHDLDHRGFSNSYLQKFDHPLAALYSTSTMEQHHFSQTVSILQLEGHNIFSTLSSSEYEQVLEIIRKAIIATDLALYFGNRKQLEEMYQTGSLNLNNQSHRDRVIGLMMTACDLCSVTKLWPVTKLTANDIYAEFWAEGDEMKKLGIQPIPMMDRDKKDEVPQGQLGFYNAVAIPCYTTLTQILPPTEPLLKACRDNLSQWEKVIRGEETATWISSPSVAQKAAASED
Chain of human Phosphoinositide 3-kinase alpha (PI3Ka), PIK3CA (gene 5290) (P42336 whole entry, looked up): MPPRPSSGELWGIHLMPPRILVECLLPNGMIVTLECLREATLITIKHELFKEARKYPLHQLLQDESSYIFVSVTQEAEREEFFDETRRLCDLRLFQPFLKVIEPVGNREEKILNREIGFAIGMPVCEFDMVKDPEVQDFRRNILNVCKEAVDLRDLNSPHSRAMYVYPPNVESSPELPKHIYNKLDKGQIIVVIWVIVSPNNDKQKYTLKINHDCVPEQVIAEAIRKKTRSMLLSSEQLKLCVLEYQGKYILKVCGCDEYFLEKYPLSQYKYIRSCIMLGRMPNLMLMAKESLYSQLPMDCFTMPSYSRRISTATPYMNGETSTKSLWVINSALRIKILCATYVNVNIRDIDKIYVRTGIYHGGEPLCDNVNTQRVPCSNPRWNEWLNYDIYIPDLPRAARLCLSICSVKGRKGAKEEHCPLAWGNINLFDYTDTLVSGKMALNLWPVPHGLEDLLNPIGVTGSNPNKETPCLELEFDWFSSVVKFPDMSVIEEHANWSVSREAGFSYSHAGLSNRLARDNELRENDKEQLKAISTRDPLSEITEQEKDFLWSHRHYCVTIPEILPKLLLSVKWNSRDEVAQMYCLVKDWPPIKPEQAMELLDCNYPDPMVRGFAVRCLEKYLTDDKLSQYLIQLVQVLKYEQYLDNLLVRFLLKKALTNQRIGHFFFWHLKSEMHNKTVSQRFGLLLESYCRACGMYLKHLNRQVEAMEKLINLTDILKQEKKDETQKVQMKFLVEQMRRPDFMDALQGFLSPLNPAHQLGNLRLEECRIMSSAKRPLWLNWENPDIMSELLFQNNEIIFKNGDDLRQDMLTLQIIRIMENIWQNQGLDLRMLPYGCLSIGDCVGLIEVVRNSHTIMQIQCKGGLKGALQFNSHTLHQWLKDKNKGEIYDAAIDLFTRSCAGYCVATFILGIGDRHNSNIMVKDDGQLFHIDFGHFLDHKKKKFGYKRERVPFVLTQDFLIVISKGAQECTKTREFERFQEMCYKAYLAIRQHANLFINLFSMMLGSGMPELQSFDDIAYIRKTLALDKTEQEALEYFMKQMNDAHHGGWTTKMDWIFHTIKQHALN

For the first experiment, the target named is human Phosphodiesterase 10 (PDE10), PDE10A (gene 10846) (UniProt Q9Y233). As to the kind of experiment: NVS_ENZ_hPDE10: NovaScreen (NVS) Enzymatic Assay for human Phosphodiesterase 10 (PDE10) (AID 2283195). A digest of the protocol:
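PDE10A, cell-free; 1 h incubation; fluorescence intensity + electrophoretic mobility shift separating substrate/product; DMSO = baseline; 25 uM duplicate primary, CRC up to 50 uM.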
Consider `OCCCCC(O)CO` (centres undefined), for which the AC50 (commonly the concentration at which the activity in the assay is half-maximal) was 40.4 µM (active).
Take `O=CN1CCOCC1`: the outcome was inactive.
Take `O=[N+]([O-])c1cccc(Cl)c1`: the AC50 is 25 µM (active).
On to `Oc1c(Cl)cc(Cl)c(Cl)c1Cc1c(O)c(Cl)cc(Cl)c1Cl`, for which the call was inactive.

In another experiment the target is human Phosphoinositide 3-kinase alpha (PI3Ka), PIK3CA (gene 5290) (UniProt P42336). As to the kind of experiment: NVS_ENZ_hPI3Ka: NovaScreen (NVS) Enzymatic Assay for human Phosphoinositide 3-kinase alpha (PI3Ka) (AID 2283196). An outline of the steps:
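Enzyme activity as fluorescence after mobility-shift separation of substrate and product, 1 h reaction, recombinant human PI3Kα; concentration-response to 50 uM max for chemicals passing a 25 uM duplicate screen.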
On to `OCCCCC(O)CO` (centres undefined), for which the AC50 was 0.803 µM (active).
On to `CC(=O)c1c(C)c([N+](=O)[O-])c(C(C)(C)C)c([N+](=O)[O-])c1C`, for which the outcome was inactive.
Still for that read-out and setting: with `CCOc1ccc(NC(=O)CC(C)=O)cc1` the entry was “inactive”.
Consider `CC(C)(C)CC(C)(C)c1ccc(OCCOCC[N+](C)(C)Cc2ccccc2)cc1`, for which the AC50 was 9.05 µM (active).
Turning to `CC(=O)CC(=O)Nc1ccccc1`, the outcome was inactive.
As for `O=CN1CCOCC1`, the compound was called inactive.
For `c1ccc2cc(Nc3ccc(Nc4ccc5ccccc5c4)cc3)ccc2c1`, the AC50 was 17.6 µM (active).
Regarding `COC(C)(C)CC(C)=O`, the call was inactive.
With `CCCCCCOCCOCCO`, the compound was classed as inactive.
Consider `COc1cc(Cl)c(OC)cc1N`, for which the outcome was inactive.
The same measure, in the same setting: with `Cc1ccc(C)o1` the entry was “inactive”.
Still for that read-out and setting: with `COCCOC(=O)c1ccccc1C(=O)OCCOC` the entry was “inactive”.
On to `Oc1c(Cl)cc(Cl)c(Cl)c1Cc1c(O)c(Cl)cc(Cl)c1Cl`, for which the AC50 was 1.96 µM (active).

The target in the next experiment is human Vascular Endothelial Growth Factor Receptor 1 (VEGFR1), FLT1 (gene 2321) (UniProt P17948). The experiment is described as follows: NVS_ENZ_hVEGFR1: NovaScreen (NVS) Enzymatic Assay for human Vascular Endothelial Growth Factor Receptor 1 (VEGFR1) (AID 2283226). A digest of the protocol:
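Cell-free assay of recombinant human VEGFR1 kinase with substrate, measured 1 h after dosing; fluorescence with electrophoretic mobility-shift separation of substrate and product, referenced to DMSO; primary screen at 25 uM in duplicate, actives then run in concentration series.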
As to `[O-]n1ccccc1=S.[O-]n1ccccc1=S.[Zn+2]`, the compound was classed as inactive.
In the case of `O=[N+]([O-])c1cccc(Cl)c1`, the compound was classed as inactive.
On the same count and under the same terms, the result for `CN(C)C(=S)SC(=S)N(C)C` reads “inactive”.
As to `CC(=O)Nc1ccc(C(=O)CCl)cc1`, the AC50 is 40.1 µM (active).
In the case of `COCCOC(=O)c1ccccc1C(=O)OCCOC`, the outcome was inactive.
Take `Oc1c(Cl)cc(Cl)c(Cl)c1Cc1c(O)c(Cl)cc(Cl)c1Cl`: the AC50 is 2.93 µM (active).

The target of another experiment is sheep Cyclooxygenase-1 (Cox1), PTGS1 (gene 443551) (UniProt P05979). As to the kind of experiment: NVS_ENZ_oCOX1: NovaScreen (NVS) Enzymatic Assay for sheep Cyclooxygenase-1 (Cox1) (AID 2283239).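 Further: actives reduce cyclooxygenase activity so potencies are for inhibitors.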 An outline of the steps:
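Native ovine seminal vesicle protein serves as enzyme source in this biochemical assay. Colorimetric signal is recorded 0.66 h after chemical addition, and decreases versus the DMSO control define activity.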
For the compound `CS(=O)(=O)OCCCCOS(C)(=O)=O`, the call was inactive.
Same read-out and setting: with `CC(=O)C1(C)CC2=C(CCCC2(C)C)CC1C` (centres undefined) the entry was “inactive”.
On to `CC1(C)C2=CCCC(C)(C)[C@]23CC[C@H]1C3`, for which the AC50 was 16.4 µM (active).
Take `[O-]n1ccccc1=S.[O-]n1ccccc1=S.[Zn+2]`: the AC50 is 5.57 µM (active).
On the same count and under the same terms, with `CN(C)C(=O)Nc1ccc(Oc2ccc(Cl)cc2)cc1` the figure was 25 µM (active); with `COc1cc(Cl)c(OC)cc1N`, 25 µM (active).
On to `c1ccc(CCc2ccccc2)cc1`, for which the outcome was inactive.
Consider `CC(=O)Nc1ccc(C(=O)CCl)cc1`, for which the compound was classed as inactive.
For the compound `CCOC(=O)[C@@H](C)Oc1ccc(Oc2nc3ccc(Cl)cc3o2)cc1`, the compound was classed as inactive.
For the compound `CCCCCCCCCCCCCCCC(=O)OC/C=C(C)/C=C/C=C(C)/C=C/C1=C(C)CCCC1(C)C`, the AC50 was 42.8 µM (active).
Still for that read-out and setting: the result for `Oc1c(Cl)cc(Cl)c(Cl)c1Cc1c(O)c(Cl)cc(Cl)c1Cl` reads 15.6 µM (active).
